The list is not random: actives were taken first. Their share in the collection is about 1.9%.
H9c2 protect: modulators protecting cardiomyocytes from myocardial damage; H9c2 cardiomyocytes, H2O2 injury protection, ATPLite, 2 h; protection from H2O2 cell death, % at 20 µM; 360,000 compounds, 0.63% hits; AID 588492;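 active = compounds giving at least 50% protection of heart cells from peroxide-induced death in the single-dose screen, raw or plate-pattern-corrected value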;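 also: 0% = DMSO wells with peroxide and 100% = DMSO wells without peroxide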
ATG4B inhibitor: blocks human ATG4B protease cleavage of LC3 substrate; Q9Y4P1; ATG4B cleavage of LC3-PLA2, NBD-HPC fluorescence, 1 h; inhibition, % at 8.33 µM; 340,000 compounds, 0.51% hits; in the data active = inhibition above about 40%
PP5 primary: inhibitors of human protein phosphatase 5 (PP5); P53041; purified PP5c, OMFP substrate fluorescence; inhibition, % at 6.7 µM; 320,000 compounds, 0.18% hits;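 active = inhibition above the campaign's mean inhibition across all tested compounds plus 3 SD, cut at about 9.5% in these data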;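 also: 0% = DMSO only and 100% = 100 µM cantharidin control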
Target sequence (P53041 whole entry, looked up): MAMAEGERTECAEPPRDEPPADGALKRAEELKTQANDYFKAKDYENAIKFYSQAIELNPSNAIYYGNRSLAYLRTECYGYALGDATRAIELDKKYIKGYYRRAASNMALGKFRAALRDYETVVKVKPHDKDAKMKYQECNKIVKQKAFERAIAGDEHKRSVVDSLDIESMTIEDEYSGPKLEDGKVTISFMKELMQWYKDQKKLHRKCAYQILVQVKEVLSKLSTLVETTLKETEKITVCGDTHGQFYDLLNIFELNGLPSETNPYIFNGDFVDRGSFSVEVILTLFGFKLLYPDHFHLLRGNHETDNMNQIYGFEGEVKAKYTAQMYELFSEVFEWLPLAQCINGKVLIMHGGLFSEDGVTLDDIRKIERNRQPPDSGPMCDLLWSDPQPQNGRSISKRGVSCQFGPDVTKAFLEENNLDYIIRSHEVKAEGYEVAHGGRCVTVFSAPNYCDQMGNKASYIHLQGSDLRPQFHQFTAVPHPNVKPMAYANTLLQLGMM
PP1 counter: PP1-alpha (human) inhibition in PP5 counter-screen; purified PP1alpha, OMFP fluorescence; inhibition, % at 6.7 µM; 320,000 compounds, 0.9% hits; AID 2235;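 active = inhibition above the mean inhibition of all tested compounds plus 3 SD, computed separately for each screening campaign, cut at about 15% in these data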
PP1 inh confirm: confirmation of human PP1 phosphatase inhibitors | 1,900 compounds, 52% hits | inhibition, % at 6.7 µM | shares compounds with PP1 counter | purified PP1alpha, OMFP substrate fluorescence;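 active = mean PP1 inhibition above a set limit taken from the earlier primary screen, cut at about 15% in these data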
PP5 inh counter: counter-screen for PP1 inhibitors: human PP5 phosphatase inhibition | 1,900 compounds, 4% hits | inhibition, % at 6.7 µM | purified PP5c, OMFP fluorescence | shares compounds with PP1 counter;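 active = mean PP5 inhibition over triplicate wells above about 9.5% taken from the earlier PP1 screen, limit read from the data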
Active calls of the source: *; / = no result given.

SMILES	H9c2 protect	ATG4B inhibitor	PP5 primary	PP1 counter	PP1 inh confirm	PP5 inh counter
Cc1nc(C)n(C(C)CNS(=O)(=O)c2ccc(C)c(C)c2)n1 (centres undefined)	-7.7	-7.2	1.4	-0.4	/	/
Cc1cc(C)c2nc(N3C(=O)C(O)=C(C(=O)c4ccco4)C3c3cccc(O)c3)sc2c1 (centres undefined)	3.1	-5.7	2.5	34.2*	26.5*	1.7
CCOc1ccc(S(=O)(=O)N(CC(=O)N/N=C/c2ccc(-c3ccc([N+](=O)[O-])cc3)o2)c2ccccc2)cc1	6.8	-4.6	2.3	32.9*	35.1*	-0.4
Cc1ccc(NC(=O)C2C3CCC(O3)C2C(=O)O)c(Br)c1 (centres undefined)	-5.6	-6.1	73.0*	66.5*	19.6*	27.6*
O=C(N/N=C/c1ccc(O)cc1O)C(=O)N/N=C/c1ccc(O)cc1O	49.6	1.0	-3.0	53.2*	29.7*	-7.3
COc1cccc(CN(C)C(=O)c2ccc(NC(=O)CC3SC(N4CCCC4)=NC3=O)cc2)c1OC (centres undefined)	-4.9	-3.2	-2.8	-0.5	/	/
CCOC(=O)Cc1csc(NC(=O)c2sc3nc4ccc(CC)cc4cc3c2N)n1	3.9	9.6	0.2	30.1*	25.0*	-2.2
CNc1cc(CSC)nc(SCc2ccc(Cl)cc2Cl)n1	-19.3	-0.2	4.3	8.3	/	/
COCCN(C(=O)Cc1cccs1)C(C(=O)NCc1ccc(OC)cc1)c1ccc(OC)cc1 (centres undefined)	19.4	-4.6	-0.1	4.8	/	/
COc1cc(/C=N/NC(=O)c2cccnc2)ccc1OS(=O)(=O)c1ccc(C)cc1	16.1	-17.8	3.6	-2.5	/	/
O=c1[nH]n2c(=O)c3c([nH]c2c1N=Nc1cccc(Cl)c1)CCCC3	4.1	-5.5	2.1	36.5*	26.1*	-0.2
CCCCCCSc1cccc(-c2nc3cc(C)ccn3c2NCc2ccccc2)c1	-18.4	2.4	2.8	19.4*	4.1	-0.1
CCc1ccc(Nc2n[n+](-c3ccccc3)c(-c3ccc(OC)c(Br)c3)s2)cc1	-3.0	3.3	3.9	20.2*	12.8	7.2
N#Cc1ccc(-c2ccc3c(c2)OCO3)nc1SCC(=O)OCc1ccccc1	12.5	-10.1	2.5	17.6*	10.1	1.1
Cc1cc2nc(-c3ccc(SCC(=O)Nc4ccc(S(=O)(=O)N5CCCC5)cc4)nc3)[nH]c2cc1C	-11.7	26.8	0.9	34.9*	34.2*	-1.8
COc1cccc(/C=C/c2ccc3cccc(O)c3n2)c1OC	16.3	-7.0	-0.2	20.0*	16.8*	-4.2
O=C(CCN1C(=O)/C(=C\c2ccccc2F)SC1=S)Nc1ccc(C(=O)O)c(O)c1	-3.2	/	4.4	20.2*	19.5*	2.1
COc1ccc(N2CCN(C(=O)CCCn3c(=S)[nH]c4cc5c(cc4c3=O)OCO5)CC2)cc1	7.1	23.9	4.9	-2.7	/	/
Cc1ccc(NC(=O)NCC2CCN(Cc3cccc(Cl)c3)CC2)c(Cl)c1	-1.0	-8.4	2.0	26.8*	-6.5	-3.2
CCn1c(=O)cc(SCC(=O)N2CCN(C3CCCCC3)CC2)c2ccccc21	17.3	0.0	2.3	30.4*	0.4	3.3
COc1ccc(CC(Cc2ccc(OC)c(OC)c2)NC=O)cc1OC	-0.3	/	/	/	/	/
CCN(CC(=O)NC1CCCC1)S(=O)(=O)c1ccc(Br)cc1	3.4	-3.8	3.4	-5.2	/	/
CN(Cc1ccccc1)C(=O)c1ccc(NC(=O)Cc2ccc(NC(=O)C3CCN(C(=O)CCc4ccccc4)CC3)cc2)cc1	-21.7	-7.3	/	/	/	/
COCCN(C(=O)CSc1nc2ccc(OC)cc2[nH]1)c1c(N)n(Cc2ccccc2)c(=O)[nH]c1=O	8.1	7.6	0.9	-3.0	/	/
COc1ccc(C(=O)OCC(=O)N(C)C2CCS(=O)(=O)C2)cc1Br (centres undefined)	0.9	-3.6	0.3	-1.8	/	/
SMILES	H9c2 protect	ATG4B inhibitor	PP5 primary	PP1 counter	PP1 inh confirm	PP5 inh counter
O=C(Oc1ccccc1)c1ccccc1	6.6	1.4	/	/	/	/
O=C(c1ccc(Br)cc1)N1CCN(c2ccccn2)CC1	-1.9	/	/	/	/	/
CCOC(=O)c1cn(Cc2ccccc2)c(C(=O)OC(C)(C)C)c1O	-3.4	14.5	3.5	22.5*	35.9*	-4.5
O=C(Nc1nc(-c2ccccn2)cs1)c1ccc(-c2ccccc2F)o1	58.1*	-36.8	3.2	19.5*	30.5*	12.2*
Cc1ccc(S(=O)(=O)Nc2ccc(O)c3cccnc23)cc1	-16.9	-4.1	0.1	2.0	/	/
CCCc1ccc(OCC(=O)Nc2cc(S(=O)(=O)CC)ccc2O)cc1	-6.1	-1.2	-0.4	-0.1	/	/
COc1cc(NC(=O)CSc2nc(C3CC3)nc3ccccc23)cc(OC)c1	0.7	-9.1	1.4	19.3*	18.1*	-3.5
Cc1ccc(C(=O)Nc2nnc(NC(=S)Nc3ccccc3)s2)cc1	-12.0	-1.4	3.3	21.3*	24.4*	0.2
Cn1cc(CNCc2ccc(-n3cccn3)cc2)c(-c2ccccc2F)n1	-15.0	7.6	3.1	0.6	/	/
CCOc1cc(C(=O)OC(C)C(=O)Nc2ccc(S(N)(=O)=O)cc2)ccc1OCC(=O)N1CCOCC1 (centres undefined)	-5.6	2.3	0.1	-1.1	/	/
O=C1CCc2cc(S(=O)(=O)N3CCN(C(=O)c4ccco4)CC3)ccc2N1	4.9	1.7	5.1	71.4*	-2.5	-4.0
COc1cccc(C(=O)Nc2cccc(NC(=O)c3ccccc3Cl)c2)c1	6.6	-10.3	2.4	4.1	/	/
O=Cc1cn(-c2ccccc2)nc1-c1cc2cc(O)ccc2oc1=O	4.6	9.8	2.1	28.1*	18.1*	-1.6
Cn1cc(C(=O)N/N=C/c2c(O)ccc3ccccc23)ccc1=O	71.2*	2.3	-0.8	26.9*	28.9*	-3.3
CCCn1c(CCNc2nc(-c3cccc(Br)c3)cs2)nc2ccccc21	-23.2	-2.5	/	/	/	/
O=C(C1=C(O)C(=O)N(c2nc3ccc(Cl)cc3s2)C1c1ccco1)c1ccco1 (centres undefined)	5.4	12.4	0.4	18.7*	25.2*	-2.0
NC1C2CN(c3nc4c(cc3F)c(=O)c(C(=O)O)cn4-c3ccc(F)cc3F)CC12 (centres undefined)	-0.5	-3.2	1.1	19.9*	14.5	-1.5
O=C(CSc1nc2ccc(Nc3nc(N4CCCC4)nc(N4CCCC4)n3)cc2s1)NCc1ccco1	6.2	-1.3	-0.4	18.9*	5.4	2.3
O=C(COc1coc(CN2CCCc3ccccc32)cc1=O)Nc1ccc([N+](=O)[O-])cc1	6.0	8.0	-2.5	20.9*	4.3	-3.8
O=C(CNC(=O)c1ccccc1O)N/N=C/c1cc(Br)ccc1OC(=O)/C=C/c1ccco1	/	29.0	-0.1	3.2	/	/
COC(=O)C1=C(CS(=O)(=O)c2ccccc2)NC(=O)NC1c1ccc(OC)c(OC)c1 (centres undefined)	5.9	6.8	2.1	-5.1	/	/
